From article PMC9911399, “Two distinct binding modes provide the RNA-binding protein RbFox with extraordinary sequence specificity”
Substitutions are numbered along the chain they refer to; changes in the protein carry UniProt numbers. The full ranking holds about 16,000 sequences; the median of “ka relative to ugcaugu” is about 0.0091, and the highest 2% start at about 0.032. What follows is part of a selection rich in the highest values, with near analogues and random picks from the rest.

B1: ACUAAUA (DNA:RNA)
RNA: GGGAGACCGGAAUUCAGAUUGUCCACUAAUAUUAAAUCCCGUCGUAGCCACCA
DNA 1: CAATCTGAATTCCGGTCTCCC
DNA 2: TGGTGGCTACGACGGGATT
B2: UCAUCUC (DNA:RNA)
RNA: B1 RNA with A25U, U27A, A28U, A29C, A31C
DNA 1: CAATCTGAATTCCGGTCTCCC
DNA 2: TGGTGGCTACGACGGGATT
B3: ACUUGAA (DNA:RNA)
RNA: B1 RNA with A28U, A29G, U30A
DNA 1: CAATCTGAATTCCGGTCTCCC
DNA 2: TGGTGGCTACGACGGGATT
B4: UAACAGC (DNA:RNA)
RNA: B1 RNA with A25U, C26A, U27A, A28C, U30G, A31C
DNA 1: CAATCTGAATTCCGGTCTCCC
DNA 2: TGGTGGCTACGACGGGATT
B5: CCUUGGA (DNA:RNA)
RNA: B1 RNA with A25C, A28U, A29G, U30G
DNA 1: CAATCTGAATTCCGGTCTCCC
DNA 2: TGGTGGCTACGACGGGATT
B6: UGAGAAC (DNA:RNA)
RNA: B1 RNA with A25U, C26G, U27A, A28G, U30A, A31C
DNA 1: CAATCTGAATTCCGGTCTCCC
DNA 2: TGGTGGCTACGACGGGATT
B7: GACUAUG (DNA:RNA)
RNA: B1 RNA with A25G, C26A, U27C, A28U, A31G
DNA 1: CAATCTGAATTCCGGTCTCCC
DNA 2: TGGTGGCTACGACGGGATT
B8: UAACGUU (DNA:RNA)
RNA: B1 RNA with A25U, C26A, U27A, A28C, A29G, A31U
DNA 1: CAATCTGAATTCCGGTCTCCC
DNA 2: TGGTGGCTACGACGGGATT
B9: GCGUCCG (DNA:RNA)
RNA: B1 RNA with A25G, U27G, A28U, A29C, U30C, A31G
DNA 1: CAATCTGAATTCCGGTCTCCC
DNA 2: TGGTGGCTACGACGGGATT
B10: GCACCCG (DNA:RNA)
RNA: B1 RNA with A25G, U27A, A28C, A29C, U30C, A31G
DNA 1: CAATCTGAATTCCGGTCTCCC
DNA 2: TGGTGGCTACGACGGGATT
B11: GCGCAGA (DNA:RNA)
RNA: B1 RNA with A25G, U27G, A28C, U30G
DNA 1: CAATCTGAATTCCGGTCTCCC
DNA 2: TGGTGGCTACGACGGGATT
B12: GCACGCU (DNA:RNA)
RNA: B1 RNA with A25G, U27A, A28C, A29G, U30C, A31U
DNA 1: CAATCTGAATTCCGGTCTCCC
DNA 2: TGGTGGCTACGACGGGATT
B13: GCGCACG (DNA:RNA)
RNA: B1 RNA with A25G, U27G, A28C, U30C, A31G
DNA 1: CAATCTGAATTCCGGTCTCCC
DNA 2: TGGTGGCTACGACGGGATT
B14: CGCGUCG (DNA:RNA)
RNA: GGGAGACCGGAAUUCAGAUUGUCCCGCGUCGUUAAAUCCCGUCGUAGCCACCA
DNA 1: CAATCTGAATTCCGGTCTCCC
DNA 2: TGGTGGCTACGACGGGATT
B15: GCACCGC (DNA:RNA)
RNA: B1 RNA with A25G, U27A, A28C, A29C, U30G, A31C
DNA 1: CAATCTGAATTCCGGTCTCCC
DNA 2: TGGTGGCTACGACGGGATT
B16: CGCCACG (DNA:RNA)
RNA: B14 RNA with G28C, U29A
DNA 1: CAATCTGAATTCCGGTCTCCC
DNA 2: TGGTGGCTACGACGGGATT
B17: GCACGUC (DNA:RNA)
RNA: B1 RNA with A25G, U27A, A28C, A29G, A31C
DNA 1: CAATCTGAATTCCGGTCTCCC
DNA 2: TGGTGGCTACGACGGGATT
B18: CGCACGC (DNA:RNA)
RNA: B14 RNA with G28A, U29C, C30G, G31C
DNA 1: CAATCTGAATTCCGGTCTCCC
DNA 2: TGGTGGCTACGACGGGATT
B19: GCGCACC (DNA:RNA)
RNA: B1 RNA with A25G, U27G, A28C, U30C, A31C
DNA 1: CAATCTGAATTCCGGTCTCCC
DNA 2: TGGTGGCTACGACGGGATT
B20: GCACGCG (DNA:RNA)
RNA: B14 RNA with C25G, G26C, C27A, G28C, U29G
DNA 1: CAATCTGAATTCCGGTCTCCC
DNA 2: TGGTGGCTACGACGGGATT

target: T1, RBFOX1 RRM (Homo sapiens, UniProt Q9NWB1 109-208); test: EMSA; HiTS-Eq, 1 nM pool, 10 min; buffer printed only for the single-RNA assays: 10 mM Tris pH 7.5, 150 mM NaCl, 3.4 mM EDTA, 0.001% NP-40, 30 C; conditions: tags: His6 N-terminal (pET28a); label: 5' 32P
T1 sequence: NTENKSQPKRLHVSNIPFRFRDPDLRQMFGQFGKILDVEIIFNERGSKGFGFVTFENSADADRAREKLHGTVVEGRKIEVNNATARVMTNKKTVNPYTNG
In short: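 Purified RbFox RRM (wild type or mutant) was equilibrated for 10 min in 50 µL with 1 nM of a 5′-radiolabelled pool of RNA with 7 randomized nucleotides, its flanks annealed to DNA oligonucleotides, across increasing protein concentrations. Free RNA was separated by 8% native PAGE, excised, reverse-transcribed, PCR-barcoded and sequenced on an Illumina HiSeq 2500. Relative association constants came from read-count changes of each variant against the control reaction, normalised to the cognate motif.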

Binder	binding signal
B1	0.00101 KA relative to UGCAUGU
B2	0.00423 KA relative to UGCAUGU
B3	0.0101 KA relative to UGCAUGU
B4	0.00375 KA relative to UGCAUGU
B5	0.00739 KA relative to UGCAUGU
B6	0.0124 KA relative to UGCAUGU
B7	0.0187 KA relative to UGCAUGU
B8	0.00814 KA relative to UGCAUGU
B9	0.0136 KA relative to UGCAUGU
B10	0.00754 KA relative to UGCAUGU
B11	0.0118 KA relative to UGCAUGU
B12	0.0317 KA relative to UGCAUGU
B13	0.062 KA relative to UGCAUGU
B14	0.0133 KA relative to UGCAUGU
B15	0.00949 KA relative to UGCAUGU
B16	0.0114 KA relative to UGCAUGU
B17	0.0416 KA relative to UGCAUGU
B18	0.0306 KA relative to UGCAUGU
B19	0.0133 KA relative to UGCAUGU
B20	0.0376 KA relative to UGCAUGU
